Results taken from PubChem BioAssay (NCATS).
Inconclusive results are not listed. Activity calls are given as the source filed them. Calls follow the shape of the dose curve; as a rule, active = well fitted inhibition curve with a large enough effect; inconclusive = small, poorly fitted or top-dose-only effect; inactive = flat fitted curve, though single readings scatter.

Key:
Assay in all cases: qHTS profiling for inhibitors of Plasmodium falciparum proliferation (AID 504749); also: nearly all actives have a fitted effect of over 60% in size
Conditions in all cases: P. falciparum in erythrocytes, SYBR Green DNA, 72 h; series mostly up to 28.7 µM
[1] = system: CP250
Method in brief: (§1)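 P. falciparum-infected erythrocytes (0.3% parasitemia, 2.5% hematocrit final) were exposed to compounds for 72 h at 37 C in 5% CO2, then lysed with SYBR Green buffer overnight at room temperature; parasite DNA fluorescence was normalized to artemisinin and DMSO controls.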

[2] = system: CP260
Method in brief: as §1

[3] = system: CP262
Method in brief: as §1

[4] = system: CP265
Method in brief: as §1

[5] = system: CP266
Method in brief: as §1

[6] = system: CP268
Method in brief: as §1

[7] = system: CP269
Method in brief: as §1

[8] = system: CP286
Method in brief: as §1

[9] = system: CP252
Method in brief: as §1

[10] = system: CP256
Method in brief: as §1

Measured: Potency
Potency is read from the fitted curve at half-maximal effect.

CCOC(=O)Cc1ccc(-c2ccccc2)cc1
active: [4] 0.0006 µM
not listed: [9] | [10]
inactive: all other assays above

Cn1c(O)c(N=NC(N)=S)c2ccccc21
inactive: [5] | [6] | [7]

CC(C)(C)CC(C)(C)c1ccc(OCCO)cc1
not listed: [10]
inactive: all other assays above

C[C@H](CCCC(C)(C)O)[C@H]1CC[C@H]2[C@@H]3CC=C4C[C@@H](O)CC[C@]4(C)[C@H]3CC[C@]12C
not listed: [1]
inactive: all other assays above

CC(=O)c1ccc2c(c1)N(CCCN1CCN(CCO)CC1)c1ccccc1S2
active: [9] 10 µM | [10] 8.91 µM | [4] 11.2 µM | [6] 12 µM | [7] 10.7 µM | [8] 8.91 µM

CC(CN(C)C)CN1c2ccccc2Sc2ccc(C(F)(F)F)cc21 (stereo not drawn)
active: [8] 11.2 µM
inactive: [5]

O=C(O[C@H]1CN2CCC1CC2)N1CCc2ccccc2[C@@H]1c1ccccc1
not listed: [7] | [10]
inactive: all other assays above

Cn1c(=O)c2c(ncn2CCOC(=O)C(C)(C)Oc2ccc(Cl)cc2)n(C)c1=O
not listed: [4] | [9] | [10]
inactive: all other assays above

C#C[C@]1(O)CC[C@@H]2[C@H]3CCC4=CC(=O)CC[C@H]4[C@H]3C(=C)C[C@@]21CC
active: [5] 0.301 µM | [6] 0.426 µM | [7] 0.536 µM
not listed: [10]
inactive: all other assays above

COc1ccc(/C=C/C(=O)OCCC(C)C)cc1
not listed: [1]
inactive: all other assays above

N#Cc1ccc2c(c1)N(CCCN1CCC(O)CC1)c1ccccc1S2
inactive: [9] | [3] | [5]
active: [2] 11.2 µM

CN1CCCC(CN2c3ccccc3Sc3ccccc32)C1 (stereo not drawn)
inactive: [3] | [4] | [5]

Cc1ncc(C[n+]2csc(CCOP(=O)(O)O)c2C)c(N)n1
not listed: [1]
inactive: all other assays above

CCCOc1cc(N)ccc1C(=O)OCCN(CC)CC
not listed: [7] | [10]
inactive: all other assays above

CCCC(CCC)C(=O)OC1C[C@H]2CC[C@@H](C1)[N+]2(C)C (stereo partly drawn)
inactive: [5]
active: [10] 12.6 µM | [4] 8.91 µM

CCN(CC)CCC(=O)N1c2ccccc2Sc2ccc(Cl)cc21
active: [10] 11.2 µM | [2] 8.91 µM

CCCCCCCCCCCCCCCCOCCOCCOCCOCCOCCOCCOCCOCCOCCOCCOCCOCCOCCOCCOCCOCCOCCOCCOCCOCCO
active: [2] 11.2 µM
inactive: [3] | [5]

NC(N)=NCC1COc2ccccc2O1 (stereo not drawn)
inactive: [1] | [9] | [4]

CN(C)C(=O)CCSC(SCCC(=O)O)c1cccc(/C=C/c2ccc3ccc(Cl)cc3n2)c1 (stereo not drawn)
not listed: [2] | [8] | [9]
inactive: all other assays above

O=C(OCc1ccccc1)c1cccnc1
not listed: [2] | [8] | [10]
inactive: all other assays above

O=P(O)(O)OP(=O)(O)O
not listed: [4] | [9]
inactive: all other assays above

CS(=O)(=O)c1ccc([C@@H](O)[C@@H](COC(=O)CN)NC(=O)C(Cl)Cl)cc1
inactive: [1] | [3]

CCN(CC)CCOC(=O)c1cccnc1
not listed: [1]
inactive: all other assays above

O=C(CCCN1CCN2CCCC2C1)c1ccc(F)cc1 (stereo not drawn)
not listed: [2] | [4] | [10]
inactive: all other assays above

N[C@@H](Cc1cc(I)c(Oc2ccc(O)c(I)c2)c(I)c1)C(=O)O
inactive: [10] | [3] | [5] | [6]

O=C(Nc1ccc(O)cc1)c1ccccc1O
not listed: [4] | [10]
inactive: all other assays above

CCN(CC)CCCC(C)Nc1cc(/C=C/c2ccccc2Cl)nc2cc(Cl)ccc12 (stereo not drawn)
active: [1] 1.26 µM | [10] 3.55 µM | [2] 2 µM | [4] 2.82 µM | [6] 4.26 µM | [7] 3.38 µM | [8] 1.12 µM

CCN(CC)CCC(=O)N1c2ccccc2Sc2ccc(C(F)(F)F)cc21
not listed: [10]
inactive: all other assays above

CC[C@H]1OC(=O)[C@H](C)[C@@H](O[C@H]2C[C@@](C)(OC)[C@@H](O)[C@H](C)O2)[C@H](C)[C@@H](O[C@@H]2O[C@H](C)C[C@H](N(C)C)[C@H]2O)[C@](C)(O)C[C@@H](C)CN(C)[C@H](C)[C@@H](O)[C@]1(C)O
active: [9] 4.47 µM | [10] 2.24 µM | [4] 10 µM | [7] 1.51 µM | [8] 3.98 µM
